Here are results for 17 molecules from PubChem BioAssay (EPA / NIEHS).

The subject of experiment [1] is IYD (gene 389434). Kind of experiment: CCTE_GLTED_hIYD: CCTE's human Iodotyrosine Deiodinase (xIYD) Inhibition Assay, Great Lakes Toxicology and Ecology Division (GLTED) Lab (AID 2284317).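 Further: cell-free human IYD enzyme made in baculovirus insect cells; iodide freed from monoiodotyrosine measured by cerium arsenite color change at 420 nm.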 An outline of the steps:
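First, recombinant human IYD (baculovirus-insect cells), MIT and chemical incubated 3 h. Next, iodide isolated on Dowex. Finally, Sandell-Kolthoff rate read at 420 nm, with platewise normalization to MNT and solvent controls.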

Experiment [2] in a line: CCTE_Mundy_HCI_iCellGluta_NOG_NeuriteLength: CCTE's Neurite Outgrowth Assay in iCellGluta cells for Neurite Length, Mundy Lab (AID 2284318). The method, boiled down: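 Automated high-content imaging of betaIII-tubulin (Alexa Fluor-488) and Hoechst-stained cells gave neurite length, normalized to the DMSO baseline.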
A short description of experiment [3]: CCTE_Mundy_HCI_iCellGluta_NOG_NeuronCount: CCTE's Neurite Outgrowth Assay in iCellGluta cells for Neuron Count, Mundy Lab (AID 2284340).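 Further: cells fixed about 48 h after compound addition.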 The method, boiled down: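 Neuron count read by automated high-content imaging of Hoechst 33342 and betaIII-tubulin/Alexa Fluor-488 labelling in human iPSC glutamatergic neurons. Activity fitted relative to DMSO.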
A short description of experiment [4]: CCTE_Mundy_HCI_iCellGluta_NOG_NeuriteCount: CCTE's Neurite Outgrowth Assay in iCellGluta cells for Neurite Count, Mundy Lab (AID 2284342).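 Further: chemical exposure about 48 hours starting 2 hours after plating.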
For experiment [5], the system named is SERPINA7 (gene 6906). Kind of experiment: CCTE_GLTED_hTBG: CCTE's human Thyroxine-binding Globulin (TBG) Inhibition Assay, Great Lakes Toxicology and Ecology Division (GLTED) Lab (AID 2284343).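 Further: active chemicals lower fluorescence versus DMSO baseline by displacing probe.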 The method, boiled down:
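Measures how far test chemicals displace ANSA bound to purified human TBG. The read-out is fluorescence at 380 nm excitation and 475 nm emission, taken after 2 h of incubation.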

A short description of experiment [6]: IUF_NPC4_neurite_area_120hr: Leibniz Research Institute for Environmental Medicine (IUF) 120-hour Neuronal Morphology Assay for Neurite Area (NPC4) (AID 2284305). An outline of the steps:
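Human fetal cortex-derived neural progenitor spheres (0.3 mm, GW 16-19) plated on poly-D-lysine/laminin in N2 differentiation medium and exposed from day 0 for 120 h across 7 concentrations plus solvent control. Neurite area is mean pixel area per TUBB3-positive neuron via skeletonization, analysed relative to DMSO.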

Experiment [7] is described as follows: IUF_NPC2-5_cytotoxicity_72hr: Cytotoxicity Assessment at 72 hours in the Leibniz Research Institute for Environmental Medicine (IUF) Neural Progenitor Cell Migration and Differentiation Assay for Cytotoxicity (NPC2-5) (AID 2284306).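 Further: LDH release into supernatant measured by resorufin fluorescence marking membrane damage.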 An outline of the steps: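 Human fetal (GW 16-19) neural progenitor spheres, 0.3 mm, plated on poly-D-lysine/laminin in N2 differentiation medium and exposed from day 0 to 7 concentrations plus solvent control (DMSO ≤0.1%). LDH-dependent resazurin-to-resorufin fluorescence in supernatant at 72 h.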

Experiment [8] can be described thus: IUF_NPC2-5_cytotoxicity_120hr: Cytotoxicity Assessment at 120 hours in the Leibniz Research Institute for Environmental Medicine (IUF) Neural Progenitor Cell Migration and Differentiation Assay (NPC2-5) (AID 2284307). The method, boiled down:
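Membrane-integrity loss measured as LDH activity in medium supernatant via resazurin-to-resorufin fluorescence after 120 h exposure. hNPC spheres from GW 16-19 fetal cortex differentiated on poly-D-lysine/laminin, 37C, medium half-refreshed day 3; seven concentrations, DMSO max 0.1%.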

Experiment [9] can be described thus: IUF_NPC2-5_cell_number_120hr: Cell Number Assessment at 120 hours in the Leibniz Research Institute for Environmental Medicine (IUF) Neural Progenitor Cell Migration and Differentiation Assay (NPC2-5) (AID 2284308; active means hit-call score of the fitted dose curve at least 0.9, where 1 is the maximum; inactive means score below 0.9;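 further: count of Hoechst-stained nuclei in migration zone around plated human neural progenitor spheres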). The method, boiled down: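 Counting of all Hoechst-stained nuclei in the migration area at 120 h, versus DMSO control. Primary hNPC spheres differentiated on poly-D-lysine/laminin in N2 medium at 37C, dosed from day 0 (7 concentrations, DMSO ≤0.1%), half-refed day 3.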

Experiment [10] is described as follows: IUF_NPC2-5_viability_120hr: Viability Assessment at 120 hours in the Leibniz Research Institute for Environmental Medicine (IUF) Neural Progenitor Cell Migration and Differentiation Assay (NPC2-5) (AID 2284312; active means hit-call score of the fitted dose curve at least 0.9, where 1 is the maximum; inactive means score below 0.9). An outline of the steps: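 Human fetal (GW 16-19) neural progenitor spheres of 0.3 mm were plated on poly-D-lysine/laminin in N2 differentiation medium and exposed from day 0 for 120 h, with half-medium refresh at day 3. Viability was read as alamar blue resazurin-to-resorufin fluorescence against DMSO.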

Experiment [11] in a line: IUF_NPC1_cytotoxicity_72hr: Cytotoxicity Assessment at 72 hours in the Leibniz Research Institute for Environmental Medicine (IUF) Neural Progenitor Cell Proliferation Assay (NPC1) (AID 2284332).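 Further: rising LDH signal means more cytotoxicity.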 An outline of the steps:
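hNPC spheres (fetal brain, gestational week 16-19) grown under proliferative EGF/FGF conditions, pH 7.2-7.6, were treated continuously for 72 h. Cytotoxicity came from LDH-coupled resazurin fluorescence in each well's supernatant.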

Experiment [12] is described as follows: CCTE_Deisenroth_5AR_NBTE_donor: CCTE's 5alpha-reductase NanoBRET Target Engagement Assay […], Deisenroth Lab (AID 2284319; active means hit-call score of the fitted dose curve at least 0.9, where 1 is the maximum; inactive means score below 0.9). The following applies: actives raise or lower the signal. An outline of the steps:
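SRD5A2-NanoLuc, HEK293T, 20 h expression. Chemical 10 nM - 29.9 uM, 8 conc, duplicate; 3 h preincubation + 2 h testosterone tracer. Nano-Glo substrate plus extracellular NanoLuc inhibitor; donor lum 460 nm. DMSO baseline, bidirectional fit.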
A general note: BRET reads energy transfer from a luciferase to a nearby fluorophore.

Experiment [13] can be described thus: CCTE_Deisenroth_5AR_NBTE_acceptor: CCTE's 5alpha-reductase NanoBRET Target Engagement Assay - Autofluorescence Screen, Deisenroth Lab (AID 2284321; active means hit-call score of the fitted dose curve at least 0.9, where 1 is the maximum; inactive means score below 0.9;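 further: compound fluorescence in the acceptor channel under 460 nm excitation flags autofluorescence artifacts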). Conditions: actives raise or lower the signal. An outline of the steps:
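Acceptor-channel fluorescence flags artifacts, with excitation fixed at 460 nm. Nominal 100 uM chemical samples were read in triplicate runs, and signal changes were fitted in both directions relative to DMSO.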

Experiment [14] concerns SRD5A2 (gene 6716). Kind of experiment: CCTE_Deisenroth_5AR_NBTE_ratio: CCTE's 5alpha-reductase NanoBRET Target Engagement Assay - Ratio, Deisenroth Lab (AID 2284322; active means hit-call score of the fitted dose curve at least 0.9, where 1 is the maximum; inactive means score below 0.9). The following applies: actives raise or lower the signal. An outline of the steps: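 Reverse-transfect HEK293T with pNLF1-C-SRD5A2, express 20 h. Pre-incubate cells with chemical 3 h (8-point series, 10 nM - 29.9 uM, duplicate). Add testosterone tracer, 2 h more. Add substrate/inhibitor, read donor and acceptor emission.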

Experiment [15] can be described thus: CCTE_Padilla_ZF_Score.Craniofacial: CCTE's 144 Hour Post-fertilization zebrafish Assay Score for Craniofacial Malformation, Padilla Lab (AID 2284405; active means hit-call score of the fitted dose curve at least 0.9, where 1 is the maximum; inactive means score below 0.9). An outline of the steps: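 Wild-type zebrafish embryos (with chorions), one per well in 10% Hanks', were dosed at 6–8 hpf in sealed plates and kept at 26C. They were rinsed at 5 dpf. At 6 dpf two blinded assessors scored craniofacial malformations by brightfield stereomicroscopy.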

Experiment [16] can be described thus: CCTE_Padilla_ZF_Score.Edema: CCTE's 144 Hour Post-fertilization zebrafish Assay Score for Edema Malformation, Padilla Lab (AID 2284406; active means hit-call score of the fitted dose curve at least 0.9, where 1 is the maximum; inactive means score below 0.9). The method, boiled down:
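Wild-type zebrafish embryos, one per well in Hanks' solution, dosed at 6-8 hpf, sealed and reared at 26C on a 14:10 h cycle; rinsed on 5 dpf. At 6 dpf, blinded assessors scored edema by stereomicroscopy.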

A short description of experiment [17]: CCTE_Padilla_ZF_Score.Spine: CCTE's 144 Hour Post-fertilization zebrafish Assay Score for Spine Malformation, Padilla Lab (AID 2284407; active means hit-call score of the fitted dose curve at least 0.9, where 1 is the maximum; inactive means score below 0.9). The method, boiled down: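 Wild-type zebrafish embryos, one per well in Hanks' solution, dosed at 6–8 hpf in sealed plates at 26C, 14:10 h light:dark; rinsed at 5 dpf. Two blinded assessors scored spinal defects by stereomicroscopy at 6 dpf; fitted versus DMSO.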

Experiment [18] is described as follows: CCTE_Padilla_ZF_Score.Swim_bladder: CCTE's 144 Hour Post-fertilization zebrafish Assay Score for Swim Bladder Malformation, Padilla Lab (AID 2284408; active means hit-call score of the fitted dose curve at least 0.9, where 1 is the maximum; inactive means score below 0.9). The method, boiled down: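 Wild-type zebrafish embryos, one per well in 10% Hanks', dosed at 6–8 hpf, sealed, reared at 26C and rinsed at 5 dpf. Blinded assessors scored uninflated swim bladder by stereomicroscopy at 6 dpf, relative to DMSO.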

Records with an inconclusive call do not appear. Activity calls are given as the source filed them. How the source made its calls, unless noted: active means hit-call score of the fitted dose curve at least 0.9, where 1 is the maximum; inconclusive means response in the unintended direction; inactive means score below 0.9.

In the case of `CCCCC/C=C\C/C=C\CCCCCCCC(=O)OC`, the result in experiment [1] was inactive.

With `N[C@H]1C(O)O[C@H](CO)[C@H](O)[C@@H]1O` (stereo partly drawn), the result in experiment [2], in experiment [3] and in [4] was inactive.

For the molecule `CCCCCCCCCCCCCOP(=O)(O)O`, the AC50 was 40.2 µM (active) in [1] and 2.24 µM (active) in experiment [5].

`Nc1ncn([C@@H]2O[C@H](CO)[C@@H](O)[C@H]2O)c(=O)n1`: the molecule was classed as inactive in experiment [6], in [7], in [8], in experiment [9], in [10] and in [11]. For the same molecule, the molecule was called inactive in experiment [3] and in [4]. Also, the AC50 in experiment [2] is 7.87 µM (active).

Consider `CCCCCCCC/C=C\CCCCCCCC(=O)OCCO`, for which the AC50 in [1] is 128 µM (active).

For the molecule `CCCCCCCC[N+](C)(CCCCCCCC)CCCCCCCC`, the AC50 is 27.2 µM (active) in experiment [1], 11.4 µM (active) in experiment [12], 8.7 µM (active) in [13] and 20.1 µM (active) in experiment [14].

`CCCCC(CC)CCC(CC(C)C)OS(=O)(=O)O` (stereo not drawn): in experiment [5], the AC50 was 11.1 µM (active).

As to `O=c1cc(-c2ccccc2)oc2ccccc12`, in [5], the AC50 was 18.5 µM (active).

As for `CCN(CCC#N)c1ccc(N=Nc2c(Cl)cc([N+](=O)[O-])cc2Cl)cc1`, the AC50 in experiment [1] is 152 µM (active); in experiment [14], 10 µM (active). Moreover, the result in [12] and in [13] was inactive.

As for `COC(=O)c1c(C)cc(O)c(C)c1O`, the molecule was called inactive in [12], in experiment [13] and in [14].

For `O=S(=O)(O)c1ccccc1C=Cc1ccc(-c2ccc(C=Cc3ccccc3S(=O)(=O)O)cc2)cc1`, in experiment [1], the AC50 was 100 µM (active).

`O=C(Nc1ccccc1)c1ccccc1O`: the molecule was classed as inactive in experiment [1].

Turning to `CN(C)c1ccc(N=Nc2ccccc2C(=O)O)cc1`, in experiment [5], the AC50 was 25.6 µM (active).

As to `Oc1ccc(Cl)cc1Cc1cc(Cl)ccc1O`, the AC50 is 100 µM (active) in experiment [1], 29 µM (active) in experiment [14] and 0.072 µM (active) in experiment [5]. Besides, the outcome in [12] and in [13] was inactive.

For the molecule `CCOC(F)(F)C(F)(F)C(F)(F)C(F)(F)F`, the outcome in [15], in [16], in experiment [17] and in experiment [18] was inactive.

For `O=C(Nc1cccc(C(F)(F)F)c1)c1cc(Br)cc(Br)c1O`, the AC50 in experiment [1] was 100 µM (active).

With `CC/C=C\C/C=C\C/C=C\CCCCCCCC(=O)O`, the call in [1] was inactive.

Usually AC50 stands for the concentration at which the activity in the assay is half-maximal.
